Assay [1] is described as follows: qHTS of pediatric cancer cell lines to identify multiple opportunities for drug repurposing: Primary screen for Saos-2 cells (AID 1347097). Further: nearly all actives have a fitted effect of over 40% in size. A digest of the protocol:
(§1)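 Viability was measured as metabolically active cells after 48 hours of treatment, read by CellTiter-Glo luminescence. Compounds were tested at multiple final concentrations, giving concentration-response curves.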

Assay [2] in a line: qHTS of pediatric cancer cell lines to identify multiple opportunities for drug repurposing: Primary screen for SK-N-SH cells (AID 1347098). Further: nearly all actives have a fitted effect of over 65% in size. A digest of the protocol:
(§2)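 Cells (500-1,000/well) rested 5 h, then received compounds for 48 h; metabolically active cells were measured by CellTiter-Glo luminescence. Final concentrations spanned up to 46 µM (MIPE, 11-point) or 0.59 nM-46 µM (NPC, 8-point) in primary screens, 11-point in follow-ups.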

Assay [3] in a line: qHTS of pediatric cancer cell lines to identify multiple opportunities for drug repurposing: Primary screen for NB1643 cells (AID 1347099). Further: nearly all actives have a fitted effect of over 50% in size. A digest of the protocol:
as §1

A short description of assay [4]: qHTS of pediatric cancer cell lines to identify multiple opportunities for drug repurposing: Primary screen for LAN-5 cells (AID 1347100). In a few lines:
(§3)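 Cells (500-1,000/well) in growth media were settled 5 h at 37 degrees C, then given compounds for 48 h. Viability was read as CellTiter-Glo luminescence. Primary runs used MIPE at 11 points (0.78 nM-46 µM) and NPC at 8 points (0.59 nM-46 µM); follow-ups used 11 points.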

The nature of assay [5]: qHTS of pediatric cancer cell lines to identify multiple opportunities for drug repurposing: Primary screen for BT-12 cells (AID 1347101). Further: nearly all actives have a fitted effect of over 25% in size. In a few lines:
as §2

Assay [6] is described as follows: qHTS of pediatric cancer cell lines to identify multiple opportunities for drug repurposing: Primary screen for Rh18 cells (AID 1347102). Further: nearly all actives have a fitted effect of over 65% in size. In a few lines:
as §3

The nature of assay [7]: qHTS of pediatric cancer cell lines to identify multiple opportunities for drug repurposing: Primary screen for OHS-50 cells (AID 1347103). Further: nearly all actives have a fitted effect of over 40% in size. A digest of the protocol:
as §2

Assay [8] in a line: qHTS of pediatric cancer cell lines to identify multiple opportunities for drug repurposing: Primary screen for RD cells (AID 1347104). Further: nearly all actives have a fitted effect of over 55% in size. In a few lines:
as §1

Assay [9] can be described thus: qHTS of pediatric cancer cell lines to identify multiple opportunities for drug repurposing: Primary screen for MG 63 (6-TG R) cells (AID 1347105). Further: nearly all actives have a fitted effect of over 50% in size. A digest of the protocol: as §1
Assay [10] in a line: qHTS of pediatric cancer cell lines to identify multiple opportunities for drug repurposing: Primary screen for control Hh wild type fibroblast cells (AID 1347106). Further: nearly all actives have a fitted effect of over 55% in size. In a few lines: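 Viability after 48 h compound treatment at 37C, 500-1,000 cells/well, read as ATP luminescence with CellTiter-Glo. Primary screens used 11-point (MIPE, 0.78 nM-46 µM) or 8-point (NPC, 0.59 nM-46 µM) final concentrations; follow-up screens used 11-point dilutions.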

Results filed as inconclusive are left out. Calls of active or inactive are those of the source. The call rests on the fitted dose curve; in most records, active means well fitted curve in the direction sought with a large enough effect; inconclusive means small, poorly fitted or top-dose-only effect, or another doubt; inactive means no such curve, though single readings can be large; an effect the other way counts as inactive or inconclusive.
Potency means the concentration at half of the fitted maximal effect.

As for `OC[C@H]1O[C@@H](Oc2ccc(O)cc2)[C@H](O)[C@@H](O)[C@H]1O`, the Potency entry in assay [1], in assay [2], in [3], in assay [4], in assay [5] and in assay [6] was “inactive” throughout. Moreover, the Potency entry in assay [7], in assay [8], in [9] and in assay [10] was “inactive” each time.

Turning to `CN(C)CCOc1cc(-c2cn[nH]c2)ccc1NC(=O)C1COc2ccccc2O1` (stereo not drawn), the Potency in [1] is 2.96 µM (active); in assay [2], 10.8 µM (active); in [3] it was 9.35 µM (active). The Potency result in assay [4], in assay [5] and in assay [10] was “inactive” in each case.

Take `CCOC(=O)N1CCN([N+]([O-])=NOc2cc(ON=[N+]([O-])N3CCN(C(=O)OCC)CC3)c([N+](=O)[O-])cc2[N+](=O)[O-])CC1`: the Potency result in [1], in assay [2], in [3], in assay [4], in assay [5] and in assay [6] was “inactive” each time. The Potency entry in assay [7], in assay [8], in [9] and in assay [10] was “inactive” in each case.

In the case of `CC[C@H](C=C[C@@H](C)[C@H]1CC[C@H]2[C@@H]3CC=C4C[C@@H](O)CC[C@]4(C)[C@@H]3CC[C@]12C)C(C)C`, the Potency entry in assay [1], in assay [2], in assay [3], in [4], in [5] and in assay [6] was “inactive” in each case. Besides, the Potency result in assay [7] and in assay [10] was “inactive” throughout.

In the case of `CCCCN(CCCC)CC(O)c1cc(Cl)cc2c1-c1ccc(Cl)cc1C2=Cc1ccc(Cl)cc1` (stereo not drawn), the Potency entry in assay [1], in assay [2], in [3], in assay [4], in [5] and in [6] was “inactive” each time. Besides, the Potency entry in assay [9] and in assay [10] was “inactive” throughout.

As for `O=C(c1ccc(C(=O)N2CCC(N3CCCC3)CC2)c(Nc2ccccc2)c1)N1CCC(N2CCCC2)CC1`, the Potency result in assay [1], in [2], in assay [3], in [4], in assay [5] and in [7] was “inactive” in each case. In addition, the Potency entry in assay [8], in [9] and in assay [10] was “inactive” each time.

As for `CCN1C[C@H](C)n2c(c(O)c3c(=O)n(Cc4ccc(F)c(Cl)c4)nc(C(=O)NC)c32)C1=O`, the Potency result in assay [1], in [2], in assay [3], in [4], in [5] and in assay [7] was “inactive” throughout. The Potency result in assay [9] and in assay [10] was “inactive” each time.

As for `CN(C)CCN(C)C(=O)c1ccc(NC(=O)Nc2ccc(-c3nc(N4CCOCC4)c4ccn(CC(F)(F)F)c4n3)cc2)cc1`, the Potency in [1] is 0.418 µM (active); in assay [2], 7.64 µM (active); in [3] it was 0.418 µM (active); in [4] it was 2.64 µM (active); in [5], 3.06 µM (active); in assay [6], 0.187 µM (active). Moreover, the Potency in assay [7] was 0.0432 µM (active); in [8] it was 0.372 µM (active); in [9] it was 0.187 µM (active); in [10], 0.0526 µM (active).

On to `Cc1[nH]c(C=C2C(=O)Nc3ccc(S(=O)(=O)N(C)c4cccc(Cl)c4)cc32)c(C)c1C(=O)N1CCN(C)CC1`, for which the Potency is 18.7 µM (active) in assay [1]; 30.4 µM (active) in assay [2]; 18.7 µM (active) in assay [3]; 9.35 µM (active) in assay [4]; 17.2 µM (active) in assay [5]; 23.5 µM (active) in assay [6]. Besides, the Potency in assay [7] is 19.3 µM (active); in [8], 29.6 µM (active). The Potency entry in assay [10] was “inactive”.

Regarding `COc1cc(C=CC(=O)O)ccc1O`, the Potency entry in assay [1], in assay [2], in assay [3], in assay [4], in assay [5] and in [9] was “inactive” throughout. In [10], the Potency entry was “inactive”.

In the case of `N#CC(=C1Nc2ccccc2S1)c1ccnc(OCc2ccc(CN3CCOCC3)cc2)n1`, the Potency is 0.0148 µM (active) in assay [1]; 0.482 µM (active) in assay [2]; 0.0526 µM (active) in assay [3]; 1.48 µM (active) in assay [4]; 0.172 µM (active) in assay [5]; 0.344 µM (active) in assay [7]. Besides, the Potency in [9] was 3.72 µM (active).

As for `CCCCC(F)(F)[C@@]1(O)CC[C@H]2[C@H](CC(=O)[C@@H]2CCCCCCC(=O)O)O1`, the Potency result in [1], in assay [2], in assay [3], in [4], in [5] and in assay [6] was “inactive” throughout. The Potency entry in assay [7], in assay [8], in [9] and in assay [10] was “inactive” in each case.

With `CC1(COc2ccc3c(c2)ncn3-c2ccc3cccc(N4CCC(N)CC4)c3n2)COC1`, the Potency in assay [1] is 16.6 µM (active); in assay [4], 0.001 µM (active); in assay [5], 6.11 µM (active); in assay [6], 10.5 µM (active); in assay [7], 13.7 µM (active). In addition, the Potency result in [2] and in assay [3] was “inactive” each time.

Regarding `Nc1[nH]nc2nnc(-c3c(-c4ccccc4)nn4ccccc34)cc12`, the Potency is 9.35 µM (active) in assay [1]; 4.29 µM (active) in assay [2]; 1.87 µM (active) in [3]; 6.62 µM (active) in assay [4]; 6.85 µM (active) in assay [5]; 2.64 µM (active) in assay [6]. Also, the Potency in [7] is 1.93 µM (active); in [8] it was 11.8 µM (active).

Turning to `CC(NCCc1ccc(O)cc1)C(O)c1ccc(O)cc1` (stereo not drawn), the Potency entry in assay [1], in assay [2], in [3], in assay [4], in assay [5] and in assay [6] was “inactive” throughout. The Potency entry in assay [7], in assay [9] and in assay [10] was “inactive” each time.

For `CN(C)c1nc(Cc2ccc(NC(=O)c3ccc(C(F)(F)F)cc3)cc2)nc(N(C)C)c1CC(=O)O`, the Potency entry in assay [1], in [2], in assay [3], in assay [4], in assay [5] and in assay [6] was “inactive” each time. Besides, the Potency entry in assay [7], in assay [8], in [9] and in assay [10] was “inactive” throughout.

Take `CN(C)CC[C@H](CSc1ccccc1)Nc1ccc(S(=O)(=O)NC(=O)c2ccc(N3CCN(Cc4ccccc4-c4ccc(Cl)cc4)CC3)cc2)cc1[N+](=O)[O-]`: the Potency was 9.35 µM (active) in assay [1]; 7.64 µM (active) in [2]; 0.0187 µM (active) in [3]; 0.0209 µM (active) in [4]; 0.187 µM (active) in assay [6]; 6.85 µM (active) in assay [7]. For the same compound, in assay [8], the Potency is 5.9 µM (active).

The values above are taken from PubChem BioAssay (NCATS).
